Reference: PubChem BioAssay AID623868 (Vanderbilt High Throughput Screening Facility, 2012)
Hit rate of the full screen: of about 2,100 compounds, about 760 (36%) were called active. Only a sample is shown. Values without a mark were called inactive.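 The calls were made as follows: active = thallium-flux fluorescence traces judged by eye to show enhanced or reduced glutamate response, manual score 1 or -1, so both directions (some results past the limit were not filed as active); inactive = the rest, including fluorescent or raised-baseline compounds.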

Assay: thallium influx changes without GIRK channels – cell-based, HEK-293 rmGlu8, no GIRK, thallium flux, counter-screen for GIRK activator project, confirmation (AID 623868);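 also: extra codes mark interference with 3 for fluorescent and 4 for baseline rise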
Details: thallium flux fluorescence, at 10 µM, actives lie on both sides, codes: 1 enhancer, -1 blocker, 0 none, thallium stimulus containing EC20 glutamate

| Structure (SMILES) | manual score |
| --- | --- |
| Cc1cc(C)c2c(c1)/C(=N/NC(=S)Nc1ccc(F)cc1)CCC2 | 0 |
| Clc1ccc(/C=N/Nc2nc(Cl)nc3ccccc23)cc1 | 0 |
| CC(=O)C1=C(C)NC(SCC(=O)c2ccc(Cl)cc2Cl)=C(C#N)C1c1ccco1 (centres undefined) | -1 (active) |
| O=C(/C=C/c1ccccc1)NC(NC(=S)Nc1cc(Cl)ccc1Cl)C(Cl)(Cl)Cl (centres undefined) | 0 |
| CN(C)CCCOc1ccc(C(C)(C)c2ccccc2)cc1 | 0 |
| Cc1ccc(NC(=S)NCc2ccccc2)cc1[N+](=O)[O-] | 0 |
| N#CCN1C(=S)N=C(Nc2cccc(Cl)c2)C12CCCCC2 | 0 |
| CCOC(=O)C(C)Sc1nnc(-c2c[nH]c3ccccc23)n1C (centres undefined) | 0 |
| CC(/C=C/c1ccccc1)=N/NC(=O)c1cc([N+](=O)[O-])cc([N+](=O)[O-])c1 | 0 |
| O=C(COC(=O)C1CC2C=CC1C2)Nc1ccc2c(c1)OC(F)(F)O2 (centres undefined) | 0 |
| O=C1CC(N2CCN(c3nc4ccccc4s3)CC2)C(=O)N1c1ccc(F)cc1 (centres undefined) | 0 |
| C1CCC2(CC1)OCC1(CO2)COC2(CCCCC2)OC1 | 0 |
| Clc1ccc2[nH]c3c(NCC4CCCO4)ncnc3c2c1 (centres undefined) | 0 |
| O=C(COc1ccc(Cl)cc1Cl)NNC(=S)Nc1ccc(F)cc1 | 1 (active) |
| Cc1c(N2C(=O)CS/C2=N\N=C\c2ccccc2O)c(=O)n(-c2ccccc2)n1C | 0 |
| COc1ccc2nc(/N=C/c3c(C)[nH]n(-c4ccc(C)cc4C)c3=O)sc2c1 | 1 (active) |
| CC(C)NC(=O)/C(=C/c1ccco1)c1ccccc1 | 0 |
| Cc1cccc(NC(=S)N/C(=N/S(=O)(=O)c2ccccc2)c2ccccc2)c1 | 1 (active) |
| COc1ccccc1Nc1ccc(Nc2ccccc2OC)nn1 | 0 |
| O=C(Nc1ccc(O)c(-c2nc3ccccc3s2)c1)C1=COCCO1 | 0 |
| Cc1nnc2n(C3CCCCC3)c(=O)c3c4c(sc3n12)COC(C)(C)C4 | -1 (active) |
| CCCN(CCC)C(=O)CSc1nc2ccccc2c(=O)n1C1CCCC1 | -1 (active) |

| Structure (SMILES) | manual score |
| --- | --- |
| CCOc1ccc(NC(=O)Nc2cc(C)ccc2OC)cc1 | 0 |
| Cc1cc(CC(C)C)n(-c2nc3ccccc3c(=O)n2OCC(N)=O)n1 | 0 |
| C/C(=N\NC(=O)COc1ccc(C)cc1C(C)C)c1ccc(-n2ccnc2)cc1 | 0 |
| COc1cccc(C(=O)Nc2nc(-c3ccccc3)c(-c3ccccc3)o2)c1 | 1 (active) |
| CCOC(=O)C1=C(C)Nc2nnnn2C1c1ccccc1Cl (centres undefined) | -1 (active) |
| CCN(CC)c1ccc2cc(-c3nnc(-c4ccccc4)o3)c(=O)oc2c1 | 3 |
| Cc1nc(SC2CCOC2=O)c2c(C)c(C)sc2n1 (centres undefined) | 1 (active) |
| CCC1(C)CC(c2csc(N)n2)CCO1 (centres undefined) | 0 |
| Cc1ccccc1N=Nc1c(C)[nH]n(C(N)=S)c1=O | 1 (active) |
| C(/C=C/C=C/Nc1ccccc1)=Nc1ccccc1 | 3 |
| CCOc1ccc(-c2nc(-c3ccc(OC)cc3)no2)cc1OCC | 0 |
| CN1CCN(C(=O)Nc2cccc3ccccc23)CC1 | 0 |
| CC(/C=N/n1c(COc2ccccc2)n[nH]c1=S)=C\c1ccccc1 | 0 |
| CC(=O)Nc1ccc(C(=O)CSc2nc3ccc(C)cc3[nH]2)cc1 | 0 |
| CCOC(=O)c1ccccc1NC(=O)CSc1nnc(COc2ccccc2C)n1C | -1 (active) |
| O=C(NC(=S)Nc1cc([N+](=O)[O-])ccc1Cl)c1ccccc1 | 0 |
| C=CCNC(=S)NNC(=O)COc1ccc(Cl)cc1Cl | 0.5 |
| O=C(Cc1ccccc1)Nc1nc(-c2cccs2)cs1 | 0 |
| C/C(CC(=O)NCC(C)C)=N\NC(=O)COc1cc(C)c(Br)cc1Br | 0 |
| O=C(Nc1cccc(S(=O)(=O)c2cccc(NC(=O)C3CC3)c2)c1)C1CC1 | 0.5 |
| O=C(NC(=S)NC1CCCCCC1)c1cncc(Br)c1 | 1 (active) |
| S=c1[nH]nc(-c2ccco2)n1/N=C/c1ccc(Br)s1 | 1 (active) |

| Structure (SMILES) | manual score |
| --- | --- |
| CCCCCC(=O)NC(=S)NNC(=O)c1ccc([N+](=O)[O-])cc1 | 1 (active) |
| CC1(C)CC2CC(C)(CN2c2ncnc3ccccc23)C1 (centres undefined) | 0 |
| CCNc1nnc(-c2ccc(C)cc2)o1 | 0 |
| COc1ccc(CN(CCC#N)C(=S)NC(=O)c2ccccc2)cc1 | 1 (active) |
| Cc1cs/c(=N\N=C\c2cccc([N+](=O)[O-])c2)n1Cc1ccco1 | 0 |
| C/C(CC(C)(C)C1CCCCC1)=N\NC(N)=S | 0 |
| CC1CCCCN1CCCn1c(=S)[nH]c2ccccc2c1=O (centres undefined) | 0 |
| Clc1ccccc1-c1nnc2sc(-c3ccc4c(c3)OCO4)nn12 | 0 |
| CC/C(=N\NC(=S)Nc1cc(C)ccc1C)c1ccc(OC(F)F)cc1 | 0 |
| Cc1cc(C)c2nc(SCC(=O)NCCC3=CCCCC3)cc(C)c2c1 | 1 (active) |
| CCN(CC)CCN1C(=O)c2oc3ccccc3c(=O)c2C1c1ccccc1 (centres undefined) | 0.5 |
| Oc1ccc2ccccc2c1N=Nc1ccccn1 | 1 (active) |
| CCC1CCCCN1C(=S)NC(=O)c1ccc([N+](=O)[O-])cc1 (centres undefined) | 1 (active) |
| O=C(Cc1csc(Nc2nc(=S)[nH]c3ccccc23)n1)NCc1cccc(Cl)c1 | 1 (active) |
| COc1ccc(C(=O)NC(=S)NC(C)C)cc1Br | 0.5 |
| CC1(C)CC(=O)C2=C(C1)N(c1ccccc1)C(N)=C(C#N)C2c1ccsc1 (centres undefined) | -1 (active) |
| CC(C)Oc1cccc(C(=O)NC(=S)Nc2ccccc2)c1 | 1 (active) |
| COc1cccc(NC(=O)NC2(C(F)(F)F)Oc3ccccc3O2)c1 | 0 |
| O=c1c2ccccc2[nH]c(=S)n1CCCN1CCN(C2CCCCC2)CC1 | 1 (active) |
| CN1C(=O)NC(c2ccccc2)C2=C1CN(Cc1ccccc1)C2=O (centres undefined) | 0 |
| COc1ccccc1C(=O)NC(=S)NNC(=O)c1sc2ccccc2c1Cl | 1 (active) |
| CN(C)CCNC(=O)c1ccc2c(c1)N(Cc1ccc(F)cc1)CCS2 | 0 |

| Structure (SMILES) | manual score |
| --- | --- |
| CCCCCc1nnc(NC(=O)Cc2cccs2)s1 | 0 |
| CSc1nc2ccccc2cc1/C=C(\C#N)c1cccc(C)c1 | 0 |
| CC1CC(C)CN(CCCn2c(=S)[nH]c3ccccc3c2=O)C1 (centres undefined) | 1 (active) |
| C/C(=N\NC(=S)NCCc1ccccc1)c1cccs1 | 3 |
| CC(C)(C)C1CCC2(CC1)Nc1cccc3cccc(c13)N2 | 0 |
| O=C(c1ccccc1Oc1ccccc1)N1CCN(c2ccccc2)CC1 | 0 |
| CC(/C=N/n1c(C2CCCCC2)n[nH]c1=S)=C\c1ccccc1 | 1 (active) |
| CCCCn1c(NC(=O)c2ccccc2Cl)c(C#N)c2nc3ccccc3nc21 | 0 |
| Cc1ccc(-c2n[nH]c(=S)n2/N=C/c2cccs2)cc1 | 1 (active) |
| COC(=O)c1sc(NC(=S)NC(=O)c2cccc(C)c2)nc1C | 1 (active) |
| CCC(C)(C)NC(=O)C(c1ccc(F)cc1)N(Cc1ccco1)C(=O)c1cnccn1 (centres undefined) | 0 |
| Cc1ccccc1NC1=C(Cl)C(=O)OC1OC(=O)c1ccco1 (centres undefined) | -1 (active) |
| Cc1cccc(C(=O)NC(=S)NNC(=O)c2ccc(Cl)cc2)c1 | 1 (active) |
| Cc1cccc2cc(/C=C3\N=C(c4ccccc4)OC3=O)c(N3CCOCC3)nc12 | 3 |
| COc1ccc(-c2c3c(=O)n(C)c(=O)n(C)c3cn2-c2ccccc2)cc1 | 0 |
| COc1cc(NC(=O)c2ccc(C)cc2)c(OC)cc1NC(=O)CN1CCCCC1 | 0 |
| CCCn1c(=O)c2ccccc2n2c(SCc3nc4ccccc4s3)nnc12 | -1 (active) |
| O=C(Nc1nc(=O)c2ccccc2s1)c1ccc(F)cc1 | 1 (active) |
| Brc1ccccc1-c1nnc2sc(-c3ccc4c(c3)OCCO4)nn12 | -1 (active) |
| Cc1ccc(-c2cc(-c3ccccc3)[nH]c(=S)c2C#N)cc1 | 1 (active) |
| Cc1c(C#N)c2ncn(CC#N)c(=O)c2n1-c1ccccc1 | 0 |
| Cc1ccc(/C=N/n2c(COc3ccccc3)n[nH]c2=S)s1 | 1 (active) |

| Structure (SMILES) | manual score |
| --- | --- |
| O=C1c2ccccc2NC(c2ccc(-c3ccc(Br)cc3)o2)N1O (centres undefined) | 1 (active) |
| CCOC(=O)N1CCN(c2c(F)cc3[nH]c(=S)[nH]c3c2Br)CC1 | 0 |
| CCOC(=O)Cc1csc(NC(=S)NC(=O)c2ccc(C)cc2)n1 | 1 (active) |
| Cc1c(C#N)c2ccccc2n1CC(=O)O | 0 |
| S=C(NN=C(C1CC1)C1CC1)Nc1ccccc1 | 0 |
| N#CC1(Cc2ccc([N+](=O)[O-])cc2)c2ccccc2C=CN1C(=O)c1ccccc1 (centres undefined) | 0 |
| CCOC(=O)c1c(NC(=S)NCCc2ccccc2)sc2c1CC(C(C)C)OC2 (centres undefined) | 0 |
| CN=c1scc(-c2cccs2)n1/N=C/c1ccc(O)c(O)c1O | 0 |
| CCOC(=O)c1c(CNCCN(CC)CC)n(C)c2cc(Br)c(OC)cc12 | 0 |
| CCOc1ccc(C(=O)CN2CCN(S(=O)(=O)c3ccc(Br)cc3)CC2)cc1 | 0 |
| CCNC(=S)Nc1scc(-c2ccccc2)c1C(=O)OCC | 1 (active) |
| O=C1Nc2ccccc2C12OCC1(CO2)COC2(OC1)C(=O)Nc1ccccc12 (centres undefined) | 0 |
| Cc1nc(N2CCN(C(=O)COc3ccccc3)CC2)c2c(C)c(C)sc2n1 | -1 (active) |
| CC1=C(C(=O)Nc2cccnc2)C(c2ccc3c(c2)OCO3)C2=C(CCCC2=O)N1 (centres undefined) | 0 |
| C=CCNC(=S)Nc1sc2c(c1C(=O)OCC)CC(C)(CC)OC2 (centres undefined) | 1 (active) |
| Cc1ccc(-n2[nH]c(C)c(C=Nc3cc(C)ccn3)c2=O)cc1 | 1 (active) |
| Cc1ccccc1OCC(=O)N/N=C/c1cccn1C | 0 |
| CC1CCCC(NC(=S)Nc2ccc(SC(F)F)cc2)C1C (centres undefined) | 0 |
| C/C(N)=C(/C#N)C(=O)CSc1nc2cc(Cl)ccc2c(=O)n1-c1ccc(C)cc1 | 1 (active) |
| O=C1C(Cl)=C(N2CCOCC2)C(=O)N1c1cccc(Cl)c1 | 0 |
| CSc1ccccc1NC(=O)Nc1ccc(Cl)cc1 | 0 |
